# Screen size: about 2,100 compounds; about 210 (10%) were called active. Not shown: some 53% with an inconclusive outcome. This is one part of the list. Values without a mark were called inactive. The call rests on the fitted dose curve; in most records, active means well fitted inhibition curve with a large enough effect; inconclusive means small, poorly fitted or top-dose-only effect, or effect the other way; inactive means no such curve, though single readings can be large or run the other way.
# Experiment: IN Cell qHTS Assay for Inhibitors of the mTORC1 Signaling Pathway in MEF (Tsc2-/-, p53-/-) Cells: Sytravon; further: nearly all actives have a fitted effect of over 60% in size
# Details: phospho-rpS6 immunofluorescence, 24 h; series mostly up to 38.3 µM; activity, negative = inhibition: at the top concentration
# From the text: NIH Molecular Libraries Probe Production Centers Network [MLPCN] NIH Chemical Genomics Center [NCGC] MLPCN Grant: NS059428-01 Assay Submitter (PI): Blenis, John; Hoffman, Greg; Harvard University NCGC Assay Overview: Thee mammalian target of rapamycin (mTOR) is an intracellular serine/threonine kinase Aberrant regulation of mTOR signaling plays a causative role in a number of human diseases, including cancer, benign tumors such as lymphangioleiomyomatosis (LAM) and Tuberous Sclerosis Complex (TSC), and metabolic diseases such as diabetes and obesity. This project aims to identify inhibitors of ribosomal protein S6 (rpS6) phosphorylation. The phosphorylation of rpS6 is a key event downstream of mTOR activation. The assay uses a phospho-specific antibody of phospho-rpS6 to detect inhibitors of mTOR activation. Mutations in the Tsc1 and Tsc2 genes are the underlying genetic lesions responsible for TSC, causing constitutive activation of the mTORC1 pathway and leading to profound effects on cell metabolism. Aberrant metabolism in cancer has recently received significant attention as a target to develop therapeutic agents in the treatment of cancer1. As Tsc2-/- cells have lost the ability to respond to energy and growth factor deprivation, these cells are unable to properly down regulate cellular biosynthetic processes in response to metabolic stress, and are thus extremely sensitive to glucose deprivation-induced death.2 A central goal of this project is to explore the unique cell survival and metabolic properties of cells with Tsc1 or Tsc2 by screening for compounds that selectively target the Tsc2-/- MEFs by screening both Tsc2-/- and WT MEF cell lines. We hope to better understand these aspects of TSC physiology in order to exploit them for therapeutic benefit.
# NCGC IN Cell Assay Protocol: For quantitative high throughput analysis of mTORC1 signaling, we developed a cell-based assay for immuno-fluorescence based detection of rpS6 phosphorylation on the Acumen Explorer that will be used a platform for the primary small molecule screen. Mouse embryonic fibroblasts (MEFs) are cultured in 1536-well plates using DMEM + 10% FBS. Twenty-four hrs after plating, test compounds (solubilized in DMSO) are delivered and incubated with the cells for 24 hrs at 37 degree Celsius. Following the incubation, media with compound is aspirated and the cells are fixed in 4% paraformaldehyde (PFA) containing PBS + 0.2% TX-100. Next, PFA is aspirated, cells are washed two times with PBS plus 0.2% TX-100 and the cells are blocked for 1 hr at room temperature (blocking buffer: LiCOR Blocking Buffer plus 0.2% TX-100). This is followed by aspiration and staining with Alexa-488 conjugated-phospho-rpS6 Ser235/236 antibody for 2 hours at room temperature (Cell Signaling Technology # 4803, 1:50 dilution in blocking buffer). Cells are washed two times with PBS plus 0.2% TX-100, and stained with 10 uM propidium iodide (PI) for 20-25 minutes for cell number measurement (1:500 dilution of Hoescht staining is also added for IN Cell imaging). Active wells which are selected (based on Acumen results) are imaged on the IN Cell 1000 (GE Healthcare) using the D360/40X and HQ480/40X excitation filters for the Hoechst and Alexa-488 cytoplasmic stains, respectively. The fluorescence emission filters used were HQ460/40M and HQ535/50M for the Hoechst and Alexa-488 cytoplasmic stains, respectively. The normalized phospho-S6 staining is calculated as the ratio of […] for the single concentration rapamycin control (7.5 nM) and DMSO columns. […] Inhibition of the pathway is defined based on the normalized phospho-S6 intensity in rapamycin treated cells. Each treatment is reported as the % positive cells in the well, where thresholds are defined by selecting wells with the highest and lowest signal and differentiating between the % non-active and % active populations. […]
# Potency means the concentration at half of the fitted maximal effect.
SMILES,"activity, negative = inhibition [%]",Potency
CSc1ccc(CCNS(=O)(=O)c2cc(-c3cc(C)no3)ccc2C)cc1,1.3,–
COc1ccccc1Oc1nc2c(C)cccn2c(=O)c1/C=C(\C#N)c1nc2ccccc2[nH]1,21,–
Oc1cccc(Nc2nc(-c3ccccc3)nc3ccccc23)c1,14.6,–
CCC(C)NC(=O)CCCn1c(=O)c2cccn2c2ccccc21 (centres undefined),-18.8,–
Cc1[nH]n2c(=O)cc(-c3ccc(Cl)cc3)nc2c1-c1ccccc1,-21.5,–
CCCCOc1cccc(C2c3c(-c4cc(C)ccc4O)n[nH]c3C(=O)N2CCOC)c1 (centres undefined),-12.8,–
CCCCC1CCC(C(=O)N2CC(=O)Nc3ccc(F)cc3C2c2ccc(F)cc2)CC1 (centres undefined),–,16.5 µM (active)
COc1ccc(C(=O)NCC(c2ccc(Cl)cc2)N2CCCCC2)cc1 (centres undefined),-16.4,–
Cc1cccc(Nc2nc(Nc3cccc(C)c3)nc(N3CCOCC3)n2)c1,–,1.47 µM (active)
Cc1ccc(CNCc2c(C(=O)O)n(Cc3ccc(C)cc3)c3cc(C)ccc23)cc1,-13.3,–
CC(=O)c1ccc(N2CCN(c3ncnc4c3c(-c3ccccc3)cn4-c3cccc(C)c3)CC2)cc1,6.25,–
COc1cccc(-c2ccc3c(N)c(C(=O)c4ccc(Cl)cc4)sc3n2)c1,–,10.4 µM (active)
CCOC(=O)CN1C(=O)C(O)(CC(=O)c2cc(OC)ccc2OC)c2ccccc21 (centres undefined),46,–
Cc1cccc(NC(=O)c2oc3ccc(S(=O)(=O)N4CCC5(CC4)OCCO5)cc3c2C)c1C,6.25,–
CCCCOC(=O)c1ccc(NC(=O)Cc2coc3ccc(C(C)C)cc23)cc1,-1.11,–
CCN1C(C(=O)c2ccccc2)=C(OC(=O)COc2ccc(OC)cc2)c2ccccc2S1(=O)=O,-0.826,–
Cc1noc2ncnc(N3CCN(c4ccccc4F)CC3)c12,-0.0728,–
CC(C)COc1ccc(C(=O)NCC2(N3CCN(C)CC3)CCCCC2)cc1,–,16.5 µM (active)
CCN(c1ccccc1)S(=O)(=O)c1ccc(NC(=O)c2nc(S(C)(=O)=O)ncc2Cl)cc1,–,2.07 µM (active)
CCCCNC(=O)c1ccc2c(c1)N=C(CC)c1ccccc1S2,29.1,–
O=C(CC1(O)C(=O)N(CCc2ccccc2)c2ccc(Br)cc21)c1ccccc1O (centres undefined),–,20.7 µM (active)
Cc1nn(CCCC(=O)NCCc2ccc(Cl)cc2)c(=O)c2c1sc1ccccc12,–,11.7 µM (active)
CCn1c2c(c(=O)n3ncc(C(=O)N4CCN(c5ccc(Cl)cc5)CC4)c13)CN(Cc1ccc(OC)cc1)CC2,-6.81,–
CCOC(=O)c1c(C)[nH]c(CCC(=O)NCCCN2CCN(c3cc(Cl)ccc3C)CC2)c1C,–,14.7 µM (active)
Cc1scc(CN2CCN(c3ccccc3F)CC2)c1C,-3.84,–

SMILES,"activity, negative = inhibition [%]",Potency
Fc1ccc(Nc2nc(Nc3ccc(F)cc3)nc(N3CCOCC3)n2)cc1,–,0.521 µM (active)
CCOc1ccc(-c2cc(C(=O)N3CCN(c4cccc(C(F)(F)F)c4)CC3)c3ccccc3n2)cc1,6.25,–
CCC(C(=O)N1CCN(c2cc(Cl)ccc2C)CC1)n1nc(C)c2sc3ccccc3c2c1=O (centres undefined),-11.9,–
CC(C)CN(CC(C)C)c1nnc(NC(=O)Nc2cccc(C(F)(F)F)c2)s1,2.09,–
Cc1nnc(NC(=O)c2nc(S(=O)(=O)Cc3ccccc3)ncc2Cl)s1,–,16.5 µM (active)
Nc1c(C(=O)c2ccc(F)cc2)sc(Nc2ccccc2F)c1S(=O)(=O)c1ccc(Br)cc1,0.296,–
CCN(CC)CCNC(=O)c1ccc(-n2c(-c3ccccc3)cc3c2CCCC3)cc1,-15.2,–
Cc1cccc(-n2nnnc2S(C)(=O)=O)c1,–,1.47 µM (active)
CCOc1ccc(-c2cc(NC(=O)c3ccc(C)cc3)c(C(=O)OC)s2)cc1,-3.56,–
CCCCS(=O)(=O)c1oc(-c2ccc(F)cc2)nc1S(=O)(=O)c1ccc(C)cc1,–,6.56 µM (active)
CCC1=Nc2cc(C(=O)NCC(C)c3ccccc3)ccc2Sc2ccc(C)cc21 (centres undefined),3.53,–
Cc1nc2scc(C)n2c(=O)c1S(=O)(=O)Nc1ccc(N2CCN(S(C)(=O)=O)CC2)cc1,25.4,–
Cc1c(Cl)ccc2sc(NC(=O)c3ccc(S(=O)(=O)N4CCCc5ccccc54)cc3)nc12,-20.5,–
COc1ccccc1NC(=O)CSc1nnc2c(n1)[nH]c1ccccc12,-25.8,–
CC[C@@H](C)[C@@H](C(=O)Nc1ccc(C)cc1)N1Cc2ccccc2C1=O,-14.1,–
O=C1CSC2(C(=O)N(Cc3cccc(C(F)(F)F)c3)c3ccccc32)N1c1ccc(F)c(F)c1 (centres undefined),-6.7,–
COC(=O)CN1C(=O)C(O)(CC(=O)c2ccc(F)cc2)c2ccccc21 (centres undefined),-21.4,–
CCCN1CCN(CCCNC(=O)c2ccc3c(c2)sc2nc(-c4ccc(OCC)cc4)cn23)CC1,–,1.85 µM (active)
O=C(Cn1cc(SCc2ccc(F)cc2)c2ccccc21)N1CCCCCC1,-24.4,–
COc1cc2c(cc1OC)n(CC(=O)c1ccc(F)cc1)c(=O)n1nc(CCn3nc(C)cc3C)nc21,-8.82,–
Cc1nn(C)c2c1c(C(F)(F)F)cc(=O)n2CC(=O)N1CCC(C)CC1,-0.547,–
Cc1ccc(C)c(CN2CCC(CNC(=O)c3cc4ccc5cccnc5c4[nH]3)CC2)c1,-15.8,–
CCCS(=O)(=O)N1CC(=O)N(c2ccccc2C)C(C)(C(=O)NC2CCCC2)C1 (centres undefined),-15,–
COc1ccc(N2C(=O)CCSC23C(=O)N(Cc2ccc(F)cc2)c2ccccc23)cc1Cl (centres undefined),-17.3,–

# Source: PubChem BioAssay AID504465 (National Center for Advancing Translational Sciences (NCATS), 2011)
